Reference: PubChem BioAssay (NCI)
The panel holds about 83,000 compounds, 20% with a hit somewhere; the sample as a whole holds those more often.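 For each line, cells grew in 96-well plates with the test compound present at a single concentration for 48 hours.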 Activity calls are given as the source filed them. How the source made its calls: active means growth percent below 10; inactive means the rest.

tested on: HL-60(TB) leukemia; assay: NCI-60 one-dose screen, 48 h (100 = growth as untreated, 0 = no growth, -100 = all killed); conditions: 10 µM unless noted

| Compound | growth |
| --- | --- |
| COc1ccc(C(=O)COc2cccc(/C=C3\CSc4ccc(C)cc4C3=O)c2)cc1 | 45.6% (inactive) |
| CC(=O)O[C@H]1CC[C@@]2(C)[C@@H](CC[C@@H]3[C@@H]2CC(=O)[C@@]2(C)[C@H]3C[C@@H](C3CCCC3=O)[C@@H]2C(C)=O)C1 (stereo not given in full) | 51.8% (inactive) |
| C#CCOc1cccc(-c2ncnc3cc(NC(=O)CCl)ccc23)c1 | -29.7% (active) |
| Cc1ccc2nc(-[n+]3cc4ccccc4cc3C)ccc2c1 | 0.144% (active) |
| O=C(CN1CCN(c2ccc(Cl)cc2)CC1)N1CCN(c2nnc(-c3ccc(Cl)cc3)c(-c3ccc(Cl)cc3)n2)CC1 | 41.4% (inactive) |
| COc1ccc(/C=C2\c3cc(OC)c(OC)c(OC)c3CC[C@@H]2O)cc1F | -22.4% (active) |
| Nc1cc(Br)c(-c2nnc(CCC(=O)c3nc4ccccc4[nH]3)o2)c(Br)c1 | 88% (inactive) |
| NC(N)=N/N=C\c1cccc(OCc2ccccc2)c1 | 55.5% (inactive) |
| O=C(c1ccccc1)C(Br)C(Br)c1ccccc1 (stereo not given) | 39.5% (inactive) |
| OCCNCCNc1c2ccccc2nc2ccccc12 | 86.2% (inactive) |
| O=C(Nc1ccc(/C=C2\SC(=O)N(Cc3ccc(OC(F)(F)F)cc3)C2=O)cc1)c1ccc(Cl)c([N+](=O)[O-])c1 | 71.3% (inactive) |
| CCN1C(=O)/C(=c2\sc3n(c2=O)NC2C(N=3)N(CC)C(=O)N2CC)c2ccccc21 (stereo not given) | -4.75% (active) |
| O=C(O)CCCc1ccccc1 | 109% (inactive) |
| CN(C)C(=O)c1cc2cnc(Nc3ccc(-c4csc5c(=S)cc(N6CCOCC6)oc45)cc3)nc2n1C1CCCC1 | -30.6% (active) |
| O=C(CCCCl)NNc1nccc(Nc2ccc(S(=O)(=O)Nc3ccncc3)cc2)n1 | 127% (inactive) |
| CCC(CC)(N(CC(=O)O)CC(=O)O)C(CC)(CC)N(CC(=O)O)CC(=O)O | 79.1% (inactive) |
| O=C(Nc1cc(-c2cccnc2)nc(NCCCN2CCOCC2)n1)c1cc(Br)cc(C(F)(F)F)c1 | 48.5% (inactive) |
| CCCCCCC(CC#N)(CCC)CCCC (stereo not given) | 112% (inactive) |
| CCc1ccc(C(=Nc2ccc(N(C)C(=O)CN3CCN(C)CC3)cc2)c2c(O)[nH]c3ccc(C(=O)OC)cc23)cc1 | -67% (active) |
| CC1=C2[C@@H](CC1)[C@]1(C)O[C@@](C(C)C)(C[C@H]1OC(=O)CO)[C@H]2OC(=O)C1CC1c1ccccc1 (stereo not given in full) | 89.8% (inactive) |

| Compound | growth |
| --- | --- |
| C=C1C(=O)O[C@H]2[C@H]1CC/C(COC(=O)NCc1c[nH]c3ccc(Cl)cc13)=C\CC[C@@]1(C)O[C@@H]21 | -32.9% (active) |
| COc1ccc2[nH]c(C(=O)OCc3ccc4c(Br)cc(Br)c(O)c4n3)cc2c1 | -32.7% (active) |
| COc1ccc2c(c1)C(=O)CC(c1ccccc1OC)O2 (stereo not given) | 88.2% (inactive) |
| COc1ccc(/C=C2\COc3ccc(O)cc3C2=O)cc1 | -33.1% (active) |
| COc1ccc(C2C=C(c3ccc(OC)c(OC)c3)N=C3SC=CN32)c(Br)c1 (stereo not given) | 57.6% (inactive) |
| NS(=O)(=O)c1ccc(N2CC(c3nc4ccccc4[nH]3)CC2=O)cc1 (stereo not given) | 99.4% (inactive) |
| O=C1Nc2ccccc2/C1=N/c1nc(-c2ccc(Cl)cc2)cs1 | 7.82% (active) |
| CN(C)c1nc(N)c(N=O)c(N)n1 | 106% (inactive) |
| CN1CCN(Cc2ccc(NC(=O)c3cncc(C#Cc4cncn5ccnc45)c3)cc2C(F)(F)F)CC1 | 20.2% (inactive) |
| CCCCn1c(=O)c2c(nc3n2CCCN3CCc2ccc(OCC(=O)NCCN(CC)CC)cc2)n(CCCC)c1=O | 67.3% (inactive) |
| CCOC(=O)CCN(CC(C)C)C(=S)Nc1ccccc1 | 97.2% (inactive) |
| C/C(O)=C(\C=N\C(N)=S)C(=O)Nc1ccccc1 | 105% (inactive) |
| COc1cc2c(cc1OC)-c1ccc3cc4c(cc3c1N(CCCN(C)C)C2)OCO4 | 30.4% (inactive) |
| CCOC(=O)Oc1c(OC)cc(C(=O)c2ccc(OC)c(O)c2OC)cc1OC | -32.6% (active) |
| CC(C)(C)N1CCC1C(N)=O (stereo not given) | 92.4% (inactive) |
| O=C1c2c(O)cc(O)cc2-c2c(-c3ccc(O)cc3)oc3cc(O)cc1c23 | 17% (inactive) |
| Cc1cc[n+](CCCCCCCCCC[n+]2ccc(C)cc2)cc1 | 95.3% (inactive) |
| Clc1ccc(N2N=C(c3cccc(Nc4ccncc4)c3)CC2c2ccc3c(c2)OCO3)cc1 (stereo not given) | 22.5% (inactive) |
| Cc1ccc(NC(=O)c2sc3nc(C)c(C(O)c4ccccc4)cc3c2N)cc1 (stereo not given) | -47.5% (active) |
| CN1CCN(c2ccc(C(=O)Nc3n[nH]c4ccc(Cc5cc(F)cc(F)c5)cc34)c(NC3CCOCC3)c2)CC1 | -57.1% (active) |
